Results published in PubChem BioAssay (NCATS).
Values joined by “and” are separate entries in the source; they are usually repeats but may differ in a detail not shown here. Equal entries are not always repeated. Results filed as inconclusive are left out. A call without a number means that no potency is given here. Active and inactive are the calls of the source. Unless noted, calls follow the shape of the dose curve; as a rule, active = well fitted curve in the direction sought with a large enough effect; inconclusive = small, poorly fitted or top-dose-only effect, or another doubt; inactive = no such curve, though single readings can be large; an effect the other way counts as inactive or inconclusive.

Assays:
[1] = target: Alpha-galactosidase A (Homo sapiens) (UniProt P06280); experiment: Counterscreen for Glucocerebrosidase Inhibitors: qHTS Assay for Human alpha-Galactosidase at pH 4.5 (AID 992)
Summary of the method: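 Steps: enzyme (2 nM final), then compound across 0.7 nM to 77 uM, then 80 uM fluorogenic galactopyranoside substrate; incubate 20 min at room temperature; quench at pH 10; measure fluorescence at 365/440 nm.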

[2] = target: alpha-glucosidase (Oryza sativa, rice) (UniProt Q653V4); experiment: Counterscreen for Glucocerebrosidase Inhibitors: qHTS Assay for Rice alpha-Glucosidase at pH 5.0 (AID 997)
Summary of the method: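 Endpoint fluorogenic assay at pH 5.0: compounds (0.7 nM to 77 uM) titrated against 4 nM rice enzyme and 400 uM 4-MU-alpha-glucoside for 20 min at room temperature; NaOH/glycine stop, read ex 365/em 440 nm, Hill-fitted AC50.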

[3] = target: Alpha-galactosidase (Coffea arabica) (UniProt Q42656); experiment: Counterscreen for Glucocerebrosidase Inhibitors: qHTS Assay for Coffee Bean alpha-Galactosidase at pH 5.9 (AID 998)
Summary of the method: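 Enzyme 2 nM + cpd (0.7 nM–77 uM titration) + 4-MU-alpha-Gal 80 uM, pH 5.9 citrate/Tween-20, RT 20 min, NaOH/glycine stop pH 10, fluor 365/440. Normalized to no-enzyme and full-activity controls; Hill-fit AC50.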

[4] = Validation of Assay for Modulators of Lamin A Splicing (AID 1459; active = well fitted curve in the direction sought with a large enough effect in the signal ratio; the % refers to the signal ratio;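 also: cells exposed to compound for two days before reading; ratio rise marks activators and ratio drop marks inhibitors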)
Summary of the method: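 Dual-reporter HeLa S3 line (lamin A-EGFP minigene, DsRed2) treated with compounds 48 hrs, 0.5% DMSO final. Endpoint: EGFP/DsRed2 total intensity ratio from laser-scanning microplate cytometry.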

[5] = qHTS Assay for Lipid Storage Modulators (AID 1519; calls by dose curve; also: potency is read from the fitted curve at half-maximal effect); conditions: Drosophila S3 cells, BODIPY lipid droplet/cell ratio, laser cytometry, cells loaded with oleic acid
Summary of the method: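 Cells seeded at 5,000 per well were treated with compounds over a concentration series and loaded with oleic acid (400 uM, as added). Lipid droplet fluorescence (488 nm excitation, 500-530 nm channel) was read by laser-scanning cytometry and normalized to 20 uM Triacsin C.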

[6] = target: DNA repair nuclease/redox regulator APEX1 (Homo sapiens) (UniProt P27695); experiment: qHTS Validation Assay for Inhibitors of the Human Apurinic/apyrimidinic Endonuclease 1 (APE1) (AID 1705; also: potency is read from the fitted curve at half-maximal effect;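 as to activity change, negative = inhibition: TAMRA fluorescence gain over two minutes as APE1 cuts a quenched THF abasic duplex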)
Summary of the method: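 Substrate: 50 nM final fluorophore/quencher THF-abasic duplex. Enzyme preincubated with compounds 15 min, RT. Progress derived from fluorescence difference, third minus first kinetic read.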

[7] = Counterscreen for APE1 Inhibitors: Fluorescent Dye Displacement Validation Assay (AID 1707); also: potency is read from the fitted curve at half-maximal effect
Summary of the method: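 Reaction mixture of 250 nM Thiazole Orange and 50 nM double-stranded abasic-site DNA was dispensed, compounds were pin-transferred, and fluorescence was read at endpoint (480 nm ex, 540 nm em). Reduced fluorescence indicated dye displacement by DNA binding.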

[8] = Cell Viability - LYMP2-026 (AID 989); also: nearly all actives have a fitted effect of over 50% in size
Summary of the method: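 qHTS cytotoxicity: 2500 cells/well, 5 hr 37 C, compound 24 hr 37 C, CellTiter-Glo 30 min RT, luminescence. Tetraoctylammonium bromide positive control. AC50 via standard Hill fit.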

[9] = Cell Viability - LYMP1-002 - Assay at 24 hr (AID 993)
Summary of the method: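 CellTiter-Glo luminescence (intracellular ATP) after 24 h compound exposure, 37 C, in LYMP1-002 human lymphoblastoid cells; decreased ATP taken as cytotoxicity. AC50 from standard Hill fit of concentration-response curves.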

[10] = Cell Viability - LYMP1-002 - Assay at 40 hr (AID 994); also: nearly all actives have a fitted effect of over 60% in size
Summary of the method: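 qHTS cytotoxicity; 2500 cells/well, 5 hr 37 C settle, compound 40 hr 37 C. CellTiter-Glo, 30 min RT, luminescence (ATP). Concentration-response, Hill fit → AC50. Pos. ctrl tetraoctylammonium bromide.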

[11] = measured here: cell count channel max response
[12] = measured here: lipid channel max response

Sequence of Alpha-galactosidase (Coffea arabica) (Q42656 whole entry, looked up): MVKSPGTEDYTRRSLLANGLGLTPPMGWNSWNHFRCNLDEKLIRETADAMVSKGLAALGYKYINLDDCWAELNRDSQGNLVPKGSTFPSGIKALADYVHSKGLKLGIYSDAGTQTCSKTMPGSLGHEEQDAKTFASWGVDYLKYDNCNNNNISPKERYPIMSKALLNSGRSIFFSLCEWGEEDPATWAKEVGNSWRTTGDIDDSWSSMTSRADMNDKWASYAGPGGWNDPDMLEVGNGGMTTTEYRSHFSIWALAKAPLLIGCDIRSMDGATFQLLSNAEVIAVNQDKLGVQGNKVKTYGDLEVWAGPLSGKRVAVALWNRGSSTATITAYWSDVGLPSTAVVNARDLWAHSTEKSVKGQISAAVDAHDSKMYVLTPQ
Sequence of Alpha-galactosidase A (Homo sapiens) (P06280 whole entry, looked up): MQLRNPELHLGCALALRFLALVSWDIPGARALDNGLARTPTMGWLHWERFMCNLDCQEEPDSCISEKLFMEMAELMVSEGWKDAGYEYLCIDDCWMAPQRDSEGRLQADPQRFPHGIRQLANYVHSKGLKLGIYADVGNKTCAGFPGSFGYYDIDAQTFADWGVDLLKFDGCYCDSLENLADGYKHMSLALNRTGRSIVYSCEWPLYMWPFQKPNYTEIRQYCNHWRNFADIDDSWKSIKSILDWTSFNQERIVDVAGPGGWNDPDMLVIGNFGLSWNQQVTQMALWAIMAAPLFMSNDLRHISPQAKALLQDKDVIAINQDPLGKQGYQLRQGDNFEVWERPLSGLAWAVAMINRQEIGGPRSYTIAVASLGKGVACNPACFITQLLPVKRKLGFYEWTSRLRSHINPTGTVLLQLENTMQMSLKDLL
Sequence of DNA repair nuclease/redox regulator APEX1 (Homo sapiens) (P27695 whole entry, looked up): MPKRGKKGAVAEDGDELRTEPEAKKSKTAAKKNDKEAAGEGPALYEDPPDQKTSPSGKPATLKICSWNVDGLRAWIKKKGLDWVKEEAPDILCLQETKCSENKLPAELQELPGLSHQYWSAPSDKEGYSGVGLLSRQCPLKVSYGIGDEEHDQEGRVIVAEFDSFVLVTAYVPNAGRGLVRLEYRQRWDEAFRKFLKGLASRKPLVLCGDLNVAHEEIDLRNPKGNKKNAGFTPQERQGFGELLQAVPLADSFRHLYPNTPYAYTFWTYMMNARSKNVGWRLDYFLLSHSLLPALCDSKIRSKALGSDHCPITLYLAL

Compound: O=C1CCCN1CC#CCN1CCCC1
- outcome [1]: inactive
- outcome [2]: inactive
- outcome [3]: inactive
- outcome [4]: inactive
- activity change, negative = inhibition ([5]; at 57.5 µM (top of the series)): 5.07% (inactive) and 8.93% (inactive) and 0.711% (inactive)
- max response [5, 11]: 5.66% and 4.2% and 20.8%
- max response [5, 12]: 13% and 25.8% and 21.1%
- Potency [6]: inactive
- Potency [7]: inactive

Compound: O=C(O)[C@@H]1CCN1
- outcome [4]: inactive
- activity change, negative = inhibition ([5]; at 57.5 µM (top of the series)): 1.64% (inactive)
- max response [5, 11]: -13.5%
- max response [5, 12]: -13.6%
- Potency [6]: inactive
- Potency [7]: inactive

Compound: CC(C)NC(C)Cc1ccc(I)cc1 (stereo not drawn)
- outcome [4]: inactive
- Potency [6]: 39.8 µM (active)
- Potency [7]: inactive

Compound: CS(=N)(=O)CC[C@H](N)C(=O)O (stereo partly drawn)
- outcome [4]: inactive
- activity change, negative = inhibition ([5]; at 57.5 µM (top of the series)): -1.65% (inactive)
- max response [5, 11]: 43.8%
- max response [5, 12]: 40.4%
- Potency [6]: inactive
- Potency [7]: inactive

Compound: Oc1ccc2c3c1O[C@H]1c4[nH]c5c(c4C[C@@]4(O)[C@@H](C2)N(CC2CC2)CC[C@]314)C[C@@]1(O)[C@H]2Cc3ccc(O)c4c3[C@@]1(CCN2CC1CC1)[C@H]5O4
- outcome [4]: inactive
- activity change, negative = inhibition ([5]; at 57.5 µM (top of the series)): -0.289% (inactive)
- max response [5, 11]: -23.9%
- max response [5, 12]: -23.6%
- Potency [6]: inactive
- Potency [7]: inactive

Compound: NC(=O)CN1CC(O)CC1=O (stereo not drawn)
- outcome [4]: inactive
- activity change, negative = inhibition ([5]; at 57.5 µM (top of the series)): 3.41% (inactive)
- max response [5, 11]: 18.3%
- max response [5, 12]: 20.4%
- Potency [7]: inactive

Compound: C#CCOC(=O)C1=CCCN(C)C1
- outcome [1]: inactive
- outcome [2]: inactive
- outcome [3]: inactive
- outcome [4]: inactive
- activity change, negative = inhibition ([5]; at 57.5 µM (top of the series)): 6% (inactive)
- max response [5, 11]: 13.4%
- max response [5, 12]: 20.6%
- Potency [6]: inactive
- Potency [7]: inactive

Compound: O=C(O)CC[N+](=O)[O-]
- outcome [1]: inactive
- outcome [2]: inactive
- outcome [3]: inactive
- outcome [4]: inactive
- activity change, negative = inhibition ([5]; at 57.5 µM (top of the series)): 1.53% (inactive) and -0.853% (inactive)
- max response [5, 11]: 11.6% and 14.1%
- max response [5, 12]: 18.9% and 15.4%
- Potency [6]: inactive
- Potency [7]: inactive

Compound: Cc1cc(O)ccc1Cl
- Potency [8]: inactive
- Potency [9]: inactive
- Potency [10]: inactive
- activity change, negative = inhibition ([5]; at 57.5 µM (top of the series)): 8.09% (inactive)
- max response [5, 11]: -7.09%
- max response [5, 12]: 5.53%

Compound: Cc1c(C(=O)c2cccc3ccccc23)c2cccc3c2n1[C@H](CN1CCOCC1)CO3
- outcome [1]: inactive
- outcome [2]: inactive
- outcome [3]: inactive
- Potency [6]: inactive
- Potency [7]: inactive

Compound: CC1=NN=C(c2ccc(N)cc2)c2cc3c(cc2C1)OCO3
- outcome [1]: inactive
- outcome [2]: inactive
- outcome [3]: inactive
- outcome [4]: inactive
- Potency [6]: inactive
- Potency [7]: inactive

Compound: CN[C@@H]1C[C@@H](c2ccc(Cl)c(Cl)c2)c2ccccc21
- outcome [1]: inactive
- outcome [2]: inactive
- outcome [3]: inactive
- Potency [6]: inactive
- Potency [7]: inactive

Compound: CC(=O)[C@H]1CCC2C3CC[C@H]4C[C@H](O)CC[C@]4(C)C3CC[C@@]21C (stereo partly drawn)
- activity change, negative = inhibition ([5]; at 57.5 µM (top of the series)): 2.34% (inactive)
- max response [5, 11]: -20.4%
- max response [5, 12]: -15.9%
- Potency [6]: inactive
- Potency [7]: inactive

Compound: C#CC1(O)CCC2C3CCC4=CC(=O)CCC4(C)C3CCC21C (stereo not drawn)
- activity change, negative = inhibition ([5]; at 57.5 µM (top of the series)): 2.45% (inactive)
- max response [5, 11]: 10.4%
- max response [5, 12]: 15.6%

Compound: O=C(O)CCCOc1ccc(Cl)cc1Cl
- activity change, negative = inhibition ([5]; at 57.5 µM (top of the series)): 4.8% (inactive)
- max response [5, 11]: 15.4%
- max response [5, 12]: 22.4%

Compound: COc1ccc(C(c2ccc(OC)cc2)C(Cl)(Cl)Cl)cc1
- Potency [8]: inactive
- Potency [9]: inactive
- Potency [10]: inactive
- activity change, negative = inhibition ([5]; at 57.5 µM (top of the series)): 6.03% (inactive)
- max response [5, 11]: 12.8%
- max response [5, 12]: 30.2%

Compound: CCCN1CCO[C@@H]2c3cc(O)ccc3OC[C@H]21
- outcome [1]: inactive
- outcome [2]: inactive
- outcome [3]: inactive
- outcome [4]: inactive
- Potency [6]: inactive
- Potency [7]: inactive

Compound: CC(C)Oc1cccnc1N(C)C1CCN(Cc2ccccc2)CC1
- outcome [1]: inactive
- outcome [2]: inactive
- outcome [3]: inactive
- outcome [4]: inactive
- Potency [6]: inactive
- Potency [7]: inactive

Compound: CCCCOC(=O)c1ccccc1C(=O)OCc1ccccc1
- Potency [8]: inactive
- Potency [9]: inactive
- Potency [10]: inactive

Compound: CC(=O)NCCc1c[nH]c2ccccc12
- outcome [1]: inactive
- outcome [2]: inactive
- outcome [3]: inactive
- outcome [4]: inactive
- Potency [6]: inactive
- Potency [7]: inactive

Compound: CCCCCCCCCCCCCCCC[N+](C)(C)C
- Potency [5]: 11.2 µM (active)
- max response [5, 11]: -15.3%
- max response [5, 12]: -89.4%

Compound: Clc1ccc(C(c2ccc(Cl)cc2)n2cc[n+](CC(OCc3ccc(Cl)cc3Cl)c3ccc(Cl)cc3Cl)c2)cc1 (stereo not drawn)
- Potency [6]: inactive
- Potency [7]: inactive

Compound: Clc1cnc(Oc2ccc(Oc3ncc(Cl)cc3Cl)cc2)c(Cl)c1
- outcome [1]: inactive
- outcome [2]: inactive
- outcome [3]: inactive
- outcome [4]: inactive
- Potency [7]: inactive

Compound: CC(Cc1ccc(O)cc1)NCC(O)c1cc(O)cc(O)c1 (stereo not drawn)
- Potency [6]: inactive
- Potency [7]: inactive

Compound: O=c1cccc2n1CC1CNC[C@H]2C1
- activity change, negative = inhibition ([5]; at 25.7 µM (top of the series)): -2.83% (inactive)
- max response [5, 11]: -1.29%
- max response [5, 12]: -2.58%

Compound: CC[C@@]1(O)C(=O)OCc2c1cc1n(c2=O)Cc2cc3ccccc3nc2-1
- outcome [1]: inactive
- outcome [2]: inactive
- outcome [3]: inactive
- activity change, negative = inhibition ([5]; at 57.5 µM (top of the series)): -4.36% (inactive)
- max response [5, 11]: 13.2%
- max response [5, 12]: 8.88%
- Potency [6]: inactive
- Potency [7]: inactive

Compound: CCC(=O)OC1CCC2C3CCC4=CC(=O)CC[C@@]4(C)C3CC[C@]12C (stereo partly drawn)
- activity change, negative = inhibition ([5]; at 57.5 µM (top of the series)): 11.4% (inactive)
- max response [5, 11]: 4.67%
- max response [5, 12]: 18.5%

Compound: CC(=O)OCC1=C(C(=O)O)N2C(=O)[C@@H](N)[C@@H]2SC1
- activity change, negative = inhibition ([5]; at 25.7 µM (top of the series)): 1.55% (inactive)
- max response [5, 11]: 7.67%
- max response [5, 12]: 10.5%

Compound: COc1ccc2c(c[n+](C)c3c4cc5c(cc4ccc23)OCO5)c1OC
- outcome [1]: inactive
- outcome [2]: inactive
- outcome [3]: inactive
- Potency [6]: inactive
- Potency [7]: 14.1 µM (active)

Compound: CNCCc1ccc(O)c(O)c1
- outcome [1]: inactive
- outcome [2]: inactive
- outcome [3]: inactive
- Potency [6]: inactive
- Potency [7]: inactive

Compound: COC(=O)[C@@H](N)CCCN=C(N)N[N+](=O)[O-]
- activity change, negative = inhibition ([5]; at 57.5 µM (top of the series)): -4.08% (inactive)
- max response [5, 11]: -4.51%
- max response [5, 12]: -8.77%

Compound: NC(N)=NOCCC(N)C(=O)O (stereo not drawn)
- outcome [1]: inactive
- outcome [2]: inactive
- outcome [3]: inactive
- activity change, negative = inhibition ([5]; at 57.5 µM (top of the series)): 1.36% (inactive) and 1.85% (inactive)
- max response [5, 11]: 3.95% and -21.7%
- max response [5, 12]: 4.87% and -17.2%
- Potency [6]: inactive
- Potency [7]: inactive

Compound: CCCN1CCC[C@H](c2cccc(O)c2)C1
- outcome [1]: inactive
- outcome [2]: inactive
- outcome [3]: inactive
- outcome [4]: inactive
- Potency [6]: inactive
- Potency [7]: inactive

Compound: CC(C)(O)C(=O)Nc1ccc([N+](=O)[O-])c(C(F)(F)F)c1
- Potency [8]: inactive
- Potency [9]: inactive
- Potency [10]: inactive

Compound: CN[C@@H](C)[C@H](O)c1ccccc1
- activity change, negative = inhibition ([5]; at 57.5 µM (top of the series)): -15% (inactive)
- max response [5, 11]: -49.5%
- max response [5, 12]: -56.7%
- Potency [6]: inactive
- Potency [7]: inactive

Compound: C[N+](C)(C)CC(=O)O
- outcome [3]: inactive
- outcome [4]: inactive
- Potency [6]: inactive
- Potency [7]: inactive

Compound: NC(CP(=O)(O)O)C(=O)O (stereo not drawn)
- outcome [4]: inactive
- Potency [7]: inactive
